According to PubChem BioAssay (Tox21):
Results filed as inconclusive are left out. The source made the active and inactive calls. Unless noted, calls come from the whole dose curve; as a rule, active = well fitted curve in the direction sought with a large enough effect in the repeat runs; inconclusive = weak or mixed curves; inactive = no such curve, though single readings can be large; an effect the other way counts as inactive or inconclusive.

Tests used:
[1] = target: Thyrotropin receptor (Homo sapiens) (UniProt P16473); experiment: qHTS assay to identify small molecule antagonists of the thyroid stimulating hormone receptor (TSHR) signaling pathway (AID 1259385; calls by dose curve; note: nearly all actives have a fitted effect of over 20% in size)
Procedure, shortened: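 Antagonist mode: compound-treated TSHR-expressing HEK293 cells were stimulated with 1.5 ng/mL TSH (final) in presence of Ro20-1724 for 30 min at RT. HTRF cAMP detection after 1 h; each compound tested at 15 concentrations, triplicate.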

[2] = target: Progesterone receptor (Homo sapiens) (UniProt P06401); experiment: qHTS assay to identify small molecule antagonists of the progesterone receptor (PR) signaling pathway (AID 1346795; active = well fitted inhibition curve with a large enough effect in the signal ratio in the repeat runs, not every such curve was filed as active; the % refers to the signal ratio; note: potency is the fitted concentration of half-maximal effect)
Procedure, shortened: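 Stimulus R5020 at 1 nM final; cells HEK293T PR-UAS-bla; medium with 2% charcoal-stripped FBS; compound exposure 16 hr at 37C, 5% CO2; detection by FRET beta-lactamase substrate, 2 hr, room temperature.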

[3] = qHTS assay to identify small molecule antagonists of the progesterone receptor (PR) signaling pathway - cell viability counter screen (AID 1346798); note: nearly all actives have a fitted effect of over 50% in size; note: potency is the fitted concentration of half-maximal effect
Procedure, shortened: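 In the same plates used for the beta-lactamase readout, cell viability of compound- and R5020-treated PR-UAS-bla HEK293T cells (16 hr, 37C) was assessed by CellTiter-Glo luminescence.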

[4] = qHTS assay to identify small molecule antagonists of the TGF-beta/Smad signaling pathway - cell viability counter screen (AID 1346824); note: nearly all actives have a fitted effect of over 50% in size
Procedure, shortened: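 Cytotoxicity counter-screen run in the same wells as the beta-lactamase Smad reporter read: CellTiter-Glo luminescence after 30 min at room temperature. HEK 293T SBE-bla cells had 5 hr compound exposure at 37 C with TGF-beta1 (0.25 ng/mL stock).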

[5] = qHTS assay to identify small molecule agonists of the TGF-beta/Smad signaling pathway - cell viability counter screen (AID 1346829); note: top concentration of the series differs between compounds; nearly all actives have a fitted effect of over 45% in size
Procedure, shortened: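 SBE-bla HEK 293T cells plated overnight, compound exposure 5 hr at 37 C. Viability read in the same wells by CellTiter-Glo luminescence after 30 min at room temperature, following the beta-lactamase read.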

[6] = qHTS assay to identify small molecule agonists of the TGF-beta/Smad signaling pathway (AID 1346859; active = well fitted activation curve with a large enough effect in the signal ratio in the repeat runs, not every such curve was filed as active; the % refers to the signal ratio; note: series mostly up to about 77 µM)
Procedure, shortened: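 Screening used HEK 293T SBE-bla cells at 4,000/well. Test agents: 5 hr, 37 C. Detection: FRET substrate, 2 hr RT, then excitation 405 nm with emissions at 460 and 530 nm.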

[7] = target: Thyrotropin-releasing hormone receptor (Homo sapiens) (UniProt P34981); experiment: qHTS assay to identify small molecule antagonists of the thyrotropin-releasing hormone receptor (TRHR) signaling pathway (AID 1346877; active = well fitted inhibition curve with a large enough effect in the repeat runs, not every such curve was filed as active; note: series mostly up to about 51 µM)
Procedure, shortened: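 Intracellular calcium fluorescence, read kinetically every second over 3 min, reports TRH-evoked signalling in HEK293 cells carrying TRHR. Test compounds were added 5 min ahead of a 1 nM TRH challenge.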

[8] = target: Thyrotropin-releasing hormone receptor (Homo sapiens) (UniProt P34981); experiment: qHTS assay to identify small molecule agonists of the thyrotropin-releasing hormone receptor (TRHR) signaling pathway (AID 1346891; calls by dose curve; note: series mostly up to about 58 µM)
Procedure, shortened: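 Readout was intracellular calcium fluorescence in TRHR-Hek293 cells. Cells were incubated 18 h, dye-loaded 2 h at 37 °C, and treated with compound in agonist mode.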

[9] = Human pregnane X receptor (PXR) small molecule agonists, qHTS cell viability counter screen (AID 1346977); note: nearly all actives have a fitted effect of over 50% in size; note: potency is the fitted concentration of half-maximal effect
Procedure, shortened: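 In each well, the PXR reporter HepG2 line was checked for viability: CellTiter-Fluor reagent added 23hr post-dosing, fluorescence read after 1hr incubation at 37C.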

[10] = Caspase-3/7 induction in HepG2 cells by small molecules, qHTS assay (AID 1346978); note: nearly all actives have a fitted effect of over 15% in size
Procedure, shortened: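 Caspase-3/7 induction was measured by Caspase-Glo 3/7 luminescence (30 min, room temperature) after a 17 hr compound exposure of wild-type HepG2 cells seeded at 2,000 per well and pre-incubated 5 hr.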

[11] = Caspase-3/7 induction in CHO-K1 cells by small molecules, qHTS cell viability counter screen (AID 1346979); note: nearly all actives have a fitted effect of over 35% in size; note: potency is the fitted concentration of half-maximal effect
Procedure, shortened: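 Following a 5hr settling period, CHO-K1 cells at 1,500 per well received DMSO-dissolved compounds. Cell viability was quantified 16hr later by CellTiter-Fluor fluorescence, measured after 1hr with reagent at 37C.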

[12] = Caspase-3/7 induction in CHO-K1 cells by small molecules, qHTS assay (AID 1346980); note: nearly all actives have a fitted effect of over 15% in size
Procedure, shortened: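 Luminescent Caspase-Glo 3/7 read (30min, room temperature) quantified apoptosis induction. Cells were wild-type CHO-K1, treated with compound for 17hr at 37 C and 5% CO2.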

[13] = Caspase-3/7 induction in HepG2 cells by small molecules, qHTS cell viability counter screen (AID 1346981); note: nearly all actives have a fitted effect of over 30% in size; note: potency is the fitted concentration of half-maximal effect
Procedure, shortened: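 HepG2, WT, 2,000 cells/well; 5 hr pre-incubation 37 C/5% CO2; compound pin-transferred from DMSO; 16 hr exposure; CellTiter-Fluor, 1 hr; fluorescence read.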

[14] = target: Nuclear receptor subfamily 1 group I member 2 (Homo sapiens) (UniProt O75469); experiment: Human pregnane X receptor (PXR) small molecule agonists, qHTS assay (AID 1346982); note: nearly all actives have a fitted effect of over 35% in size; note: potency is the fitted concentration of half-maximal effect
Procedure, shortened: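 Luciferase signal from ONE-Glo (30 min, room temperature) measured activation of hPXR-driven CYP3A4 reporter expression in PXR-Luc HepG2 cells treated with compounds for 24 hr at 37 C.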

[15] = target: Cytochrome P450 2D6 (Homo sapiens) (UniProt P10635); experiment: Cytochrome P450 Family 2 Subfamily D Member 6 (CYP2D6) small molecule antagonists: luciferase reporter qHTS assay (AID 1671196); note: nearly all actives have a fitted effect of over 50% in size; note: potency is the fitted concentration of half-maximal effect
Procedure, shortened: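 Read-out is luminescence from luciferin formed by CYP2D6 turnover of a proluciferin substrate, recorded as relative luminescence units. Reactions ran 1 h at room temperature after NADPH regeneration solution was added.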

[16] = target: Progesterone receptor (Homo sapiens) (UniProt P06401); experiment: qHTS assay to identify small molecule agonists of the progesterone receptor (PR) signaling pathway (AID 1346784; calls by dose curve; note: nearly all actives have a fitted effect of over 30% in size)
Procedure, shortened: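 Reporter assay, GripTite PR-UAS-bla HEK 293T cells: 16 hr exposure to DMSO-dissolved compounds at 37C, 5% CO2, in steroid-depleted (2% charcoal-stripped FBS) medium; beta-lactamase measured by FRET fluorescence.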

[17] = qHTS assay to identify small molecule agonists of the progesterone receptor (PR) signaling pathway - cell viability counter screen (AID 1346799; calls by dose curve; note: nearly all actives have a fitted effect of over 45% in size; note: potency is the fitted concentration of half-maximal effect)
Procedure, shortened: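 Multiplexed viability read: CellTiter-Glo luminescence, 30 min RT, following LiveBLAzer FRET measurement on PR-UAS-bla HEK293T cells exposed to compounds 16 hr.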

[18] = target: Nuclear receptor subfamily 1 group I member 2 (Rattus norvegicus) (UniProt Q9R1A7); experiment: Rat pregnane X receptor (rPXR) activation by small molecules, qHTS assay (AID 1346983); conditions: rPXR luciferase reporter cells, One-Glo luminescence, 24 h; max activation: hits give high values; note: nearly all actives have a fitted effect of over 20% in size
Procedure, shortened: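 Luminescent readout (One-Glo luciferase, 30 min room temperature) followed 24 hr compound treatment at 37 C of rPXR cells plated 2,000 per well and preincubated 5hr; qHTS format with compounds delivered in DMSO.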

[19] = target: Nuclear receptor subfamily 1 group I member 2 (Homo sapiens) (UniProt O75469); experiment: CYP3A4 induction through human pregnane X receptor (PXR) by small molecules, qHTS assay (AID 1346984); note: nearly all actives have a fitted effect of over 40% in size
Procedure, shortened: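 Luminescence readout: luciferase signal after One-Glo (30 min, room temperature), following 3 h at 37C with 3uM final Luciferin-IPA P450 substrate. Cells were DPX-2 (HepG2, PXR/CYP3A4-luc co-transfected) dosed for 24 h.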
% is set by controls: 0 for no effect and ±100 for the full control effect.

Chain of Thyrotropin-releasing hormone receptor (Homo sapiens) (P34981 whole entry, looked up): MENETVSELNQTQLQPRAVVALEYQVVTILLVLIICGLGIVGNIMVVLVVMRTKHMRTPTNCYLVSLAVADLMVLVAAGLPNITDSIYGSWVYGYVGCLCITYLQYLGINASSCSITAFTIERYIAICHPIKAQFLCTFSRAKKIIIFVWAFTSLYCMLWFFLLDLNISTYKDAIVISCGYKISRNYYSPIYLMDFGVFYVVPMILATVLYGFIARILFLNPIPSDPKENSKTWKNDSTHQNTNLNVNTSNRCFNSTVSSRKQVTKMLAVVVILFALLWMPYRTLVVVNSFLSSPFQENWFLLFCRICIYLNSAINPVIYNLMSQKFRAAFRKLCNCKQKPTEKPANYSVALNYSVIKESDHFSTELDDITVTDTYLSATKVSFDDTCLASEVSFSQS
Chain of Thyrotropin receptor (Homo sapiens) (P16473 whole entry, looked up): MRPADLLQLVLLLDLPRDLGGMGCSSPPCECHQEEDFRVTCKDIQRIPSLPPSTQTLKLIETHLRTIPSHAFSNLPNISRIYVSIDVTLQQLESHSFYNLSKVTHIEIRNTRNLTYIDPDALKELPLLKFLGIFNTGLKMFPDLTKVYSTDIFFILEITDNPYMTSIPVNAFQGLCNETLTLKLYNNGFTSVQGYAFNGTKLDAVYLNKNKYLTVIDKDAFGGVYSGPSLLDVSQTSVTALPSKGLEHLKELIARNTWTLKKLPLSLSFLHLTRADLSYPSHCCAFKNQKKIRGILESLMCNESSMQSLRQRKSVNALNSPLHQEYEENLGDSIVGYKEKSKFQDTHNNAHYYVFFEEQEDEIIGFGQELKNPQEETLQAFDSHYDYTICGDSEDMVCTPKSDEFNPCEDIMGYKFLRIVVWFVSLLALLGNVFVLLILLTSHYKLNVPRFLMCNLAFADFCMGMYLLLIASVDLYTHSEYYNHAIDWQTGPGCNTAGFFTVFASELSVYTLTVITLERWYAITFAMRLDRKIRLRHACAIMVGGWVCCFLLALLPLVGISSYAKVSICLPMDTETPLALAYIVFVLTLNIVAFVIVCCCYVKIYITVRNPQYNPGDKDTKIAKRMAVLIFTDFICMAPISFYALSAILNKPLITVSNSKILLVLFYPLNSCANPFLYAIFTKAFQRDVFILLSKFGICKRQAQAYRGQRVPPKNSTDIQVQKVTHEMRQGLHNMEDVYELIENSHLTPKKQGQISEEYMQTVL
Chain of Cytochrome P450 2D6 (Homo sapiens) (P10635 whole entry, looked up): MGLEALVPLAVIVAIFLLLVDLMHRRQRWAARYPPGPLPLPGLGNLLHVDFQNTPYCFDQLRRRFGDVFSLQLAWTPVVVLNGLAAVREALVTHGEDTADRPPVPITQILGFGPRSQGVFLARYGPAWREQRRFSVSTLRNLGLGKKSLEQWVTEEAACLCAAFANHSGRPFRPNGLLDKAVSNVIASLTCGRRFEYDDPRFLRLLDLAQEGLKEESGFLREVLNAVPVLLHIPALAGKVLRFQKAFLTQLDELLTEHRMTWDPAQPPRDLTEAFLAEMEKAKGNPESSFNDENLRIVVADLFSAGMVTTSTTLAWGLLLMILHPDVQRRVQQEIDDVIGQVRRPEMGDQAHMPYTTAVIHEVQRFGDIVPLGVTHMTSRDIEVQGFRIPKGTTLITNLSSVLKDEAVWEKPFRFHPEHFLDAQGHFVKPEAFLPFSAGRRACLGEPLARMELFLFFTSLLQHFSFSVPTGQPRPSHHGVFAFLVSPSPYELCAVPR
Chain of Nuclear receptor subfamily 1 group I member 2 (Homo sapiens) (O75469 whole entry, looked up): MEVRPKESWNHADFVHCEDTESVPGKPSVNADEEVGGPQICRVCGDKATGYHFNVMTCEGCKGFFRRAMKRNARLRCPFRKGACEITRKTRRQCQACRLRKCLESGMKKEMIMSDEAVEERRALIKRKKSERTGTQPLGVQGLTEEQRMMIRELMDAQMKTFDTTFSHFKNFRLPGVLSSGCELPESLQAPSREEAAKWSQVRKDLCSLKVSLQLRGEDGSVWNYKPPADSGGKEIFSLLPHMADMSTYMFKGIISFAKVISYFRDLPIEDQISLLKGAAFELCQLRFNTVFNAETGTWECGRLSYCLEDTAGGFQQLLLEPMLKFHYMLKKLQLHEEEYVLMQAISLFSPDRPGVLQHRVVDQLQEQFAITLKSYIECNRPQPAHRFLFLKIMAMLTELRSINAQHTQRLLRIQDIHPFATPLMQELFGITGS
Chain of Progesterone receptor (Homo sapiens) (P06401 whole entry, looked up): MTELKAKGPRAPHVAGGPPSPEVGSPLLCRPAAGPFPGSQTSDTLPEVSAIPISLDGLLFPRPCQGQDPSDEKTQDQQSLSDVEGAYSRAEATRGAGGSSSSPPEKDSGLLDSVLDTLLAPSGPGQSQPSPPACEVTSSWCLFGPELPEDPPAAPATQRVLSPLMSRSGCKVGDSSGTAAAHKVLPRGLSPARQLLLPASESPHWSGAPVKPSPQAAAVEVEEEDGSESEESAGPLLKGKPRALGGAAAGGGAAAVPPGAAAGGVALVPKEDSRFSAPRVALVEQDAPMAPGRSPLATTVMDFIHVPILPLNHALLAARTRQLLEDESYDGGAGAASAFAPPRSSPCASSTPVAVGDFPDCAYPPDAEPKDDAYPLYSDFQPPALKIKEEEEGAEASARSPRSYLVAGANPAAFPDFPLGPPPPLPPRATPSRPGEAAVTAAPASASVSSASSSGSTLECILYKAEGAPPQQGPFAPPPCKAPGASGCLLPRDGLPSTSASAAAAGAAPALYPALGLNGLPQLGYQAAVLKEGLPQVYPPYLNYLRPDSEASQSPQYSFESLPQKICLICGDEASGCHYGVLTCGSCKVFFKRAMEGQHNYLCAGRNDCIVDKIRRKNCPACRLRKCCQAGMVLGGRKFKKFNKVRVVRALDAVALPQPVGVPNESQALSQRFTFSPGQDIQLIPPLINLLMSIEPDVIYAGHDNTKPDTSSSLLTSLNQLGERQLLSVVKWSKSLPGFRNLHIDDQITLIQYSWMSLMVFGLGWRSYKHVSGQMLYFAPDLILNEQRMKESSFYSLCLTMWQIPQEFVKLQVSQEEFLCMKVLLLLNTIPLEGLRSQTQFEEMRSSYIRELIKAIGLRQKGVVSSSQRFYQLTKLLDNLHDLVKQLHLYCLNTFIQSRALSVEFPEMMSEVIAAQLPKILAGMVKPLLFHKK
Chain of Nuclear receptor subfamily 1 group I member 2 (Rattus norvegicus) (Q9R1A7 whole entry, looked up): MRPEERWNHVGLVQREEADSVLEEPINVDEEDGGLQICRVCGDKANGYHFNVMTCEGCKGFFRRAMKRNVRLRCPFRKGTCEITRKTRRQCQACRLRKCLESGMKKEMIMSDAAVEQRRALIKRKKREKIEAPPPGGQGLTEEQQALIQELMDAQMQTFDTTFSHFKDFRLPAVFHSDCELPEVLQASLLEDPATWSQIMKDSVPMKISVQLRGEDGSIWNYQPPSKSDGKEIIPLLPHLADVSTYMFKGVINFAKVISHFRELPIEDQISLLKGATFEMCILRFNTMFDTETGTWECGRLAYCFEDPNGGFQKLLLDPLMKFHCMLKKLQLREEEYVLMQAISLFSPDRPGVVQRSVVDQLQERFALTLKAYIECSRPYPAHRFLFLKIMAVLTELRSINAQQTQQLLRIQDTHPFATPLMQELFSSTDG

O=S(=O)(O)CO
inactive: Potency [1] | Potency [2] | Potency [3] | outcome [4] | Potency [5] | Potency [6] | outcome [7] | outcome [8] | Potency [9] | Potency [10] | Potency [11] | outcome [12] | Potency [13] | Potency [14] | Potency [15]

COc1cc(NCc2ccc3nc(N)nc(N)c3c2C)cc(OC)c1OC
inactive: Potency [1] | Potency [16] | Potency [3] | Potency [17] | Potency [6] | outcome [7] | outcome [8] | Potency [10] | outcome [12] | Potency [14] | max activation [18] -10.1% | Potency [19]
active: Potency [11] 26.6 µM | Potency [13] 26.6 µM | Potency [15] 13.8 µM

CC(C)(C)NCC(O)COc1cccc2c1C[C@H](O)[C@H](O)C2 (stereo partly specified)
inactive: Potency [1] | Potency [16] | Potency [2] | Potency [17] | outcome [4] | Potency [5] | Potency [6] | Potency [10] | Potency [11] | Potency [13] | Potency [14] | max activation [18] -1.94% | Potency [19] | Potency [15]

Cc1cc(CCC(=O)OCCOCCOCCOC(=O)CCc2cc(C)c(O)c(C(C)(C)C)c2)cc(C(C)(C)C)c1O
inactive: Potency [1] | Potency [16] | Potency [2] | Potency [3] | Potency [17] | outcome [4] | Potency [5] | Potency [6] | outcome [7] | outcome [8] | Potency [9] | Potency [10] | Potency [11] | Potency [13]
active: Potency [15] 9.78 µM

CC1=C2[C@@H]([C@H](C)CC[C@H]2/C=C(\C)C(=O)O)[C@H](O)C1
inactive: Potency [1] | Potency [16] | Potency [3] | Potency [17] | outcome [4] | Potency [6] | Potency [9] | Potency [10] | outcome [12] | Potency [13] | Potency [14]

CN1CCCN(C(c2ccccc2)c2ccc(Cl)cc2)CC1 (stereo unspecified)
active: Potency [2] 21.1 µM | Potency [3] 15 µM | Potency [17] 13.3 µM | Potency [9] 13.3 µM | Potency [11] 26.6 µM | Potency [13] 23.7 µM | Potency [15] 0.49 µM
inactive: Potency [1] | Potency [16] | outcome [4] | Potency [5] | Potency [6] | outcome [12] | Potency [14]

COc1ccc(C)cc1
inactive: Potency [1] | Potency [16] | Potency [2] | Potency [17] | outcome [4] | Potency [5] | Potency [6] | Potency [9] | Potency [10] | Potency [11] | outcome [12] | Potency [13] | Potency [14]
active: Potency [15] 17.8 µM

COc1ccc(-n2nc(C(F)F)cc2-c2ccc(S(C)=O)cc2)cc1 (stereo unspecified)
inactive: Potency [1] | Potency [16] | Potency [3] | Potency [17] | outcome [4] | outcome [7] | outcome [8] | Potency [9] | Potency [10] | outcome [12] | Potency [13]
active: Potency [14] 30.6 µM | Potency [15] 35.6 µM
